Measured values from the supplement of paper PMC11732987, “Enantioselective OTUD7B fragment discovery through chemoproteomics screening and high-throughput optimisation” (Communications Chemistry, 2025).

Columns and labels:
Test in all cases: log2 ratio of Biotin-Ahx-Ub-VS probe labelling (fragment/DMSO); higher = less target engagement (more negative = stronger competition), active = hit call of the paper (q ≤ 0.05, log2 ratio ≤ -1)
Details in all cases: compound concentration: 200 uM; treatment time: 3 h
OTUD6B = molecular target: T1, OTUD6B (UniProt Q8N6M0)
T1 sequence (whole entry): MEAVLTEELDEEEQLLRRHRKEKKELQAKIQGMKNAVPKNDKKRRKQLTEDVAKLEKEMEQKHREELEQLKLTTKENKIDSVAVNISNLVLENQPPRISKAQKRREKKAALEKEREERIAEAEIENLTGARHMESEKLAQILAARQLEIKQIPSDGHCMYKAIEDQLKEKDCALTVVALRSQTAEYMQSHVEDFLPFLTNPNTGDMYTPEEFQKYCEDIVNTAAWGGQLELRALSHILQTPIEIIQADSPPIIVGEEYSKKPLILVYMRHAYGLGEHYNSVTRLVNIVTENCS
Summary of the method: (§1)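 Average log2 ratios of fragment over vehicle were obtained by unpaired t-test from global-median-normalised Spectronaut label-free quantities. Proteins with ≥2 unique peptides were included. HEK293T lysate (495 µg per sample) was treated in triplicate with fragment at 200 µM or vehicle for 3 h, then with Biotin-Ahx-Ub-VS at 0.5 µM final for 1 h, and labelled DUBs were NeutrAvidin-enriched and run by diaPASEF LC-MS/MS.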

OTUD7B = molecular target: T2, OTUD7B (UniProt Q6GQQ9)
T2 sequence (whole entry): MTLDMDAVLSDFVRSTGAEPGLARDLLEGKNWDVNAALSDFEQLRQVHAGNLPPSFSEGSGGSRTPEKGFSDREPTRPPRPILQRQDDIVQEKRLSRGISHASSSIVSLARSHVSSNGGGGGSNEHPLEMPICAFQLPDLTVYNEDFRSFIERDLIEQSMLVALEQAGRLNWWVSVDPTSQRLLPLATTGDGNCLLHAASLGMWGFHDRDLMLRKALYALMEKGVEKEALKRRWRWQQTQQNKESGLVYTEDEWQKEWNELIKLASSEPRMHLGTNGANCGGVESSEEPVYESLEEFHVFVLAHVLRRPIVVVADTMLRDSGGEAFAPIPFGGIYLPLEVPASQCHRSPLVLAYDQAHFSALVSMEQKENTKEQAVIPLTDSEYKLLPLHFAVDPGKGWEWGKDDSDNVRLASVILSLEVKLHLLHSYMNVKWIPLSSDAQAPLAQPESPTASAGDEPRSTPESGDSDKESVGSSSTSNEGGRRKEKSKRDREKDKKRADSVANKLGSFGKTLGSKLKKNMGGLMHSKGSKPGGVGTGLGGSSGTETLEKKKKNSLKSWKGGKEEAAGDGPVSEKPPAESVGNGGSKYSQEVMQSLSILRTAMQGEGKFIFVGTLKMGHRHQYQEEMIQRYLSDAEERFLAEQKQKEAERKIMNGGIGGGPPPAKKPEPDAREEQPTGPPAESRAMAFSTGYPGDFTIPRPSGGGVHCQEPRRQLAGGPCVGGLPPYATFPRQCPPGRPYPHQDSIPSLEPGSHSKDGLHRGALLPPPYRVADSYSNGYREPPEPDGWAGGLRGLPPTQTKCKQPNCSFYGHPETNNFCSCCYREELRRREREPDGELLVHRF
Summary of the method: as §1

PRPF8 = PRPF8 (UniProt Q6P2Q9)
Summary of the method: as §1

PSMD7 = molecular target: T3, PSMD7 (UniProt P51665)
T3 sequence (whole entry): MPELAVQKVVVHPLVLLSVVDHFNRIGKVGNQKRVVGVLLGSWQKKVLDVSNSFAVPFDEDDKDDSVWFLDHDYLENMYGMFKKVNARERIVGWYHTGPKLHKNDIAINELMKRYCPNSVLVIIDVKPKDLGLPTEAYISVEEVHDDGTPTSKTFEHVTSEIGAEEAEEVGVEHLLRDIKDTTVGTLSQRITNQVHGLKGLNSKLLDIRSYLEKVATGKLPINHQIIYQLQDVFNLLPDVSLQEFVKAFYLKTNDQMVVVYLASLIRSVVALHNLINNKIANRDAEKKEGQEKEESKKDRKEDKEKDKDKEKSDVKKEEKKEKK
Summary of the method: as §1

UCHL1 = UCHL1 (UniProt P09936)
UCHL1, sequence (P09936 whole entry, looked up): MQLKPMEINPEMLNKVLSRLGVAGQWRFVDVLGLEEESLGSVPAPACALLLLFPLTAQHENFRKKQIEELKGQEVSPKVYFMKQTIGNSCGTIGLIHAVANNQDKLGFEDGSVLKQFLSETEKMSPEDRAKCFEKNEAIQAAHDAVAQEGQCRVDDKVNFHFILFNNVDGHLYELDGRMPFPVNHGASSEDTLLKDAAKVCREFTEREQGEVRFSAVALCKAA
Summary of the method: as §1

UCHL3 = molecular target: T4, UCHL3 (UniProt P15374)
T4 sequence (whole entry): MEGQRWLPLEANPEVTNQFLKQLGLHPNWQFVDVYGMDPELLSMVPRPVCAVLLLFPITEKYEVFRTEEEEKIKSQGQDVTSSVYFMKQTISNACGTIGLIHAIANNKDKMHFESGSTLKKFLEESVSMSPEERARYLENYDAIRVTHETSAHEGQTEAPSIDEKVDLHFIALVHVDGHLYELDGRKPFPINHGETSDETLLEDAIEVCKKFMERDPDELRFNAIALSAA
Summary of the method: as §1

UCHL5 = molecular target: T5, UCHL5 (UniProt Q9Y5K5)
T5 sequence (whole entry): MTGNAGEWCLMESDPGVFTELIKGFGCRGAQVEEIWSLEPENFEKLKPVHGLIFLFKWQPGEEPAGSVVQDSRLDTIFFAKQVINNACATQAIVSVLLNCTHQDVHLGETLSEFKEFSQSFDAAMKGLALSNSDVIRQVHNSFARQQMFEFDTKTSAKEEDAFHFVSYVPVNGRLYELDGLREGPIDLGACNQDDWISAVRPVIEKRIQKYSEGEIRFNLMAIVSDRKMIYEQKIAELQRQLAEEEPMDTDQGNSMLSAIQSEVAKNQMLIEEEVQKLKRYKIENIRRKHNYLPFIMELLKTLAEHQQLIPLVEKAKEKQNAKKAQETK
Summary of the method: as §1

USP10 = USP10 (UniProt Q14694)
USP10, sequence (Q14694 whole entry): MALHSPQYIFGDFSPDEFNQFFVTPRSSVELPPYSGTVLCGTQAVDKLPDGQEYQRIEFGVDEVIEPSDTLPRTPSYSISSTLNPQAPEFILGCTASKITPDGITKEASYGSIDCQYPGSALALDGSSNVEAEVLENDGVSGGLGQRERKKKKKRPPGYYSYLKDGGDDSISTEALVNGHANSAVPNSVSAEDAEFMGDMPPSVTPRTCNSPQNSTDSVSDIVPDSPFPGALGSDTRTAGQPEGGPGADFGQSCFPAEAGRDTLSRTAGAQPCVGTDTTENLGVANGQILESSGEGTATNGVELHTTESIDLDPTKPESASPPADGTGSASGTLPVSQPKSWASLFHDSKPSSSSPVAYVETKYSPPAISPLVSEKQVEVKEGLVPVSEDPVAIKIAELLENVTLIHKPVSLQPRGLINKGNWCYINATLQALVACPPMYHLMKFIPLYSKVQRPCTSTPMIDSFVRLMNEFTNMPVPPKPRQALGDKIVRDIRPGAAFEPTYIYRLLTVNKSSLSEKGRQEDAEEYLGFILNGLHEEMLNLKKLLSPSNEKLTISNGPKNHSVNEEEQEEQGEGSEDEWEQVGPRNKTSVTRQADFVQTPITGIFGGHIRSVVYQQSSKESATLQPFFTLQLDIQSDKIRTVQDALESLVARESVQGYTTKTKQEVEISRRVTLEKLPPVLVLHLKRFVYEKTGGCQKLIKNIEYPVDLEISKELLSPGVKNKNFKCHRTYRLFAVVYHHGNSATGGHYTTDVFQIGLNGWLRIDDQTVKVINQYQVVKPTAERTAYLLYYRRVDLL
Summary of the method: as §1

USP15 = molecular target: T6, USP15 (UniProt Q9Y4E8)
T6 sequence (whole entry): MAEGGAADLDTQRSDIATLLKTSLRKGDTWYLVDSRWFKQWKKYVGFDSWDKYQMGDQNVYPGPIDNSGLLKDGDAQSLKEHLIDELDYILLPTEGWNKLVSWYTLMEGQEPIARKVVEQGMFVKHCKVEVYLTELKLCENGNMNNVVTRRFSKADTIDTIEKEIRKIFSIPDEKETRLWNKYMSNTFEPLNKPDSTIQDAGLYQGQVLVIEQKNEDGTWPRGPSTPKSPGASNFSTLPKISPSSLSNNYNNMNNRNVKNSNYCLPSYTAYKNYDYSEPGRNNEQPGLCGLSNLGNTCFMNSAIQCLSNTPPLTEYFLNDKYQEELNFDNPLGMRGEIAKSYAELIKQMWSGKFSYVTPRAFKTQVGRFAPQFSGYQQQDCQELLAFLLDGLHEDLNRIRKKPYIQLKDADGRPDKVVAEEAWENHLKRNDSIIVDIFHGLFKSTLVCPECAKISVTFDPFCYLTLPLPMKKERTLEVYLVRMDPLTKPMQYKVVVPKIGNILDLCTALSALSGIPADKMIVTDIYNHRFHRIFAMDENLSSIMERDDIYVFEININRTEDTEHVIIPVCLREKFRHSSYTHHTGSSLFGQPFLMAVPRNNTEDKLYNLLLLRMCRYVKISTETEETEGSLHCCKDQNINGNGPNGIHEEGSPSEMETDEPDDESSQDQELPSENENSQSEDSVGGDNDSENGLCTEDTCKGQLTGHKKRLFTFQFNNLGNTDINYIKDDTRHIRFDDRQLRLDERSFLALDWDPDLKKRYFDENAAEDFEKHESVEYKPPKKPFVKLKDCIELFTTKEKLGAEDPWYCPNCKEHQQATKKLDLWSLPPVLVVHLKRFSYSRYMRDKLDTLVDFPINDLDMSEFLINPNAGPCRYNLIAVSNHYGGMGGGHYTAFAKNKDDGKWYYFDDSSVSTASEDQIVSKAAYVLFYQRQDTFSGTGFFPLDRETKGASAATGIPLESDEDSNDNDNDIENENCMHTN
Summary of the method: as §1

USP16 = USP16 (UniProt Q9Y5T5)
USP16, sequence (Q9Y5T5 whole entry, looked up): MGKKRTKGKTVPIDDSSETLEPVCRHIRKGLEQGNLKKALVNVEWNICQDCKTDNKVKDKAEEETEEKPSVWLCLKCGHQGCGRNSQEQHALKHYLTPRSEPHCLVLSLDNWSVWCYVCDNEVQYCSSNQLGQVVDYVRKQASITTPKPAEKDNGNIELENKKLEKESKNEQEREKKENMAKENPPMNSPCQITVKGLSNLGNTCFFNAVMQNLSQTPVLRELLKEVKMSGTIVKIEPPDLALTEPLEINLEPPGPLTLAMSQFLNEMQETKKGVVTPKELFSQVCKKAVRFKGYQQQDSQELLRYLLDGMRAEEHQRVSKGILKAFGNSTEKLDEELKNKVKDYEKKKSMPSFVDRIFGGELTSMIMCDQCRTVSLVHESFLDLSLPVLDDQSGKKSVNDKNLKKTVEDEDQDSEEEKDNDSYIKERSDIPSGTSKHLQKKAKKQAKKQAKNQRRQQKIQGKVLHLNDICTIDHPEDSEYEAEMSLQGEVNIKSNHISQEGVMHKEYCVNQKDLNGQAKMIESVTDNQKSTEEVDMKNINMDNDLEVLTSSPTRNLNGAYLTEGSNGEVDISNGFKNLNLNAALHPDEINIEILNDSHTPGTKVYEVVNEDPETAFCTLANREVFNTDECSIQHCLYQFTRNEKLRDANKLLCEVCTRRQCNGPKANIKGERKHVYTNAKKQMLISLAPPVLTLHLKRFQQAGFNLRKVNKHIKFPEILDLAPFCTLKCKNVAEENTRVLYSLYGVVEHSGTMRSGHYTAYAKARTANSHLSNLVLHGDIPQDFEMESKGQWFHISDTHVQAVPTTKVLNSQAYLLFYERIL
Summary of the method: as §1

Measured: log2 ratio of Biotin-Ahx-Ub-VS probe labelling

CC1CN(c2ccc(NC(=O)CCl)cc2)CC(C)O1 (stereo not given)
active: UCHL1 -1.48
inactive: OTUD6B -0.241 | OTUD7B -0.313 | PRPF8 0.0099 | PSMD7 -0.00447 | UCHL3 0.00853 | UCHL5 -0.366 | USP10 -0.118 | USP15 -0.153 | USP16 -0.987
